Measurements as given in PMC11006913.
Substitutions are numbered along the chain they refer to.

Key:
Assay in all cases: PBM; 200 nM protein, PBS
Conditions in all cases: dsDNA, one strand shown
HOXB4 [1] = target: HOXB4 (Homo sapiens, UniProt P17483 148-234)
VENTX [2] = target: T1, VENTX (Homo sapiens, UniProt O95231 78-163, R121Q)
T1 sequence: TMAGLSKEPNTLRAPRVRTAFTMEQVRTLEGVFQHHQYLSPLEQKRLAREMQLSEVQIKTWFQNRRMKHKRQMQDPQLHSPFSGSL

HOXA4 [3] = target: HOXA4 (Homo sapiens, UniProt Q00056 201-287, W262R)
ALX4 = ALX4 (Homo sapiens, UniProt Q9H161 200-286)
PRRX1 [4] = target: PRRX1 (Homo sapiens, UniProt P54821 80-166, F113S)
VENTX [5] = target: T2, VENTX (Homo sapiens, UniProt O95231 78-163, Y115F)
T2 sequence: T1 sequence with Y38F, Q44R

HOXB6 [6] = target: HOXB6 (Homo sapiens, UniProt P17509 132-218, K202E)
HOXA2 [7] = target: HOXA2 (Homo sapiens, UniProt O43364 129-215, R185T)
HOXA4 [8] = target: HOXA4 (Homo sapiens, UniProt Q00056 201-287, R217L)
HOXB4 [9] = target: HOXB4 (Homo sapiens, UniProt P17483 148-234, V174I)
PAX4 = target: T3, PAX4 (Homo sapiens, UniProt O43316 9-242, R200Q)
T3 sequence: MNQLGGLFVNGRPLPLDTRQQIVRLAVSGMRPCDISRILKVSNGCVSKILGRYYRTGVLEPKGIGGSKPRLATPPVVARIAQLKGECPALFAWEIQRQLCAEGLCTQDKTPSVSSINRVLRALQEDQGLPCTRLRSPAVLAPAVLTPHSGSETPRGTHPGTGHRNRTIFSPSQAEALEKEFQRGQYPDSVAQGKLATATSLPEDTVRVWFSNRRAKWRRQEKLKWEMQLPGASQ

HOXA2 [10] = target: HOXA2 (Homo sapiens, UniProt O43364 129-215, R185K)
HOXA4 [11] = target: HOXA4 (Homo sapiens, UniProt Q00056 201-287)
MSX2 [12] = target: MSX2 (Homo sapiens, UniProt P35548 130-214)
MSX2 [13] = target: MSX2 (Homo sapiens, UniProt P35548 130-214, F161Y)
VAX1 [14] = target: VAX1 (Homo sapiens, UniProt Q5SQQ9 86-172, T142I)
HOXA4 [15] = target: HOXA4 (Homo sapiens, UniProt Q00056 201-287, W262F)
PRRX1 [16] = target: PRRX1 (Homo sapiens, UniProt P54821 80-166)
VAX1 [17] = target: VAX1 (Homo sapiens, UniProt Q5SQQ9 86-172, K157R)
HOXB6 [18] = target: HOXB6 (Homo sapiens, UniProt P17509 132-218)
HOXB6 (Homo sapiens, UniProt P17509 132-218), sequence (P17509 132-218): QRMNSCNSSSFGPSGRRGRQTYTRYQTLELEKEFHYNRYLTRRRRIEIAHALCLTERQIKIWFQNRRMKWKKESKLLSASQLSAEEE

HOXA2 (Homo sapiens, UniProt O43364 129-215, R185T), sequence (O43364 129-215 R185T): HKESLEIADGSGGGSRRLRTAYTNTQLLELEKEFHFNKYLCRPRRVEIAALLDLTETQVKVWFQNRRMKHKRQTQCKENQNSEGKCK
PRRX1 (Homo sapiens, UniProt P54821 80-166, F113S), sequence (P54821 80-166 F113S): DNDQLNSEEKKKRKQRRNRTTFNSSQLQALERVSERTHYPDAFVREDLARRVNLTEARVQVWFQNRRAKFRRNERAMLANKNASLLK
HOXA4 (Homo sapiens, UniProt Q00056 201-287), sequence (Q00056 201-287): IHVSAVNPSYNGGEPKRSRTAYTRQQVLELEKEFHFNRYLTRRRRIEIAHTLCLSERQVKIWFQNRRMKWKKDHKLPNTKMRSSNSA
HOXA4 (Homo sapiens, UniProt Q00056 201-287, W262F), sequence (Q00056 201-287 W262F): as the sequence (Q00056 201-287) above, with W62F counted along it
ALX4, sequence (Q9H161 200-286): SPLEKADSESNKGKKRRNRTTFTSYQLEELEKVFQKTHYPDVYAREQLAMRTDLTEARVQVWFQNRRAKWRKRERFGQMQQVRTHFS
HOXA4 (Homo sapiens, UniProt Q00056 201-287, W262R), sequence (Q00056 201-287 W262R): as the sequence (Q00056 201-287) above, with W62R counted along it
HOXA4 (Homo sapiens, UniProt Q00056 201-287, R217L), sequence (Q00056 201-287 R217L): as the sequence (Q00056 201-287) above, with R17L counted along it
HOXA2 (Homo sapiens, UniProt O43364 129-215, R185K), sequence (O43364 129-215 R185K): as the sequence (O43364 129-215 R185T) above, with T57K counted along it
VAX1 (Homo sapiens, UniProt Q5SQQ9 86-172, T142I), sequence (Q5SQQ9 86-172 T142I): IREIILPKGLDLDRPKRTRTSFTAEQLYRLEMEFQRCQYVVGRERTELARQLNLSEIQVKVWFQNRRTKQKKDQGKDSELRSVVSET
HOXB6 (Homo sapiens, UniProt P17509 132-218, K202E), sequence (P17509 132-218 K202E): as the sequence (P17509 132-218) above, with K71E counted along it
MSX2 (Homo sapiens, UniProt P35548 130-214), sequence (P35548 130-214): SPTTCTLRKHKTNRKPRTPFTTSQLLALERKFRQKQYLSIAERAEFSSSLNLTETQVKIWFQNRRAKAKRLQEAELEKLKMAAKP
VAX1 (Homo sapiens, UniProt Q5SQQ9 86-172, K157R), sequence (Q5SQQ9 86-172 K157R): as the sequence (Q5SQQ9 86-172 T142I) above, with I57T, K72R counted along it
MSX2 (Homo sapiens, UniProt P35548 130-214, F161Y), sequence (P35548 130-214 F161Y): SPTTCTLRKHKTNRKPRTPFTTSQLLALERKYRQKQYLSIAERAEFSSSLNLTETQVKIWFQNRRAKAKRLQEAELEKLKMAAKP
PRRX1 (Homo sapiens, UniProt P54821 80-166), sequence (P54821 80-166): as the sequence (P54821 80-166 F113S) above, with S34F counted along it
HOXB4 (Homo sapiens, UniProt P17483 148-234), sequence (P17483 148-234): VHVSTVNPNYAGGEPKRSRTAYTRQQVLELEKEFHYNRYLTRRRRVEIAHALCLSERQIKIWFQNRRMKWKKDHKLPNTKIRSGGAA
HOXB4 (Homo sapiens, UniProt P17483 148-234, V174I), sequence (P17483 148-234 V174I): as the sequence (P17483 148-234) above, with V27I counted along it

| Sequence | binding signal (HOXB4 [1]) | binding signal (VENTX [2]) | binding signal (HOXA4 [3]) | binding signal (ALX4) | binding signal (PRRX1 [4]) | binding signal (VENTX [5]) | binding signal (HOXB6 [6]) | binding signal (HOXA2 [7]) | binding signal (HOXA4 [8]) | binding signal (HOXB4 [9]) | binding signal (PAX4) | binding signal (HOXA2 [10]) | binding signal (HOXA4 [11]) | binding signal (MSX2 [12]) | binding signal (MSX2 [13]) | binding signal (VAX1 [14]) | binding signal (HOXA4 [15]) | binding signal (PRRX1 [16]) | binding signal (VAX1 [17]) | binding signal (HOXB6 [18]) |
| --- | --- | --- | --- | --- | --- | --- | --- | --- | --- | --- | --- | --- | --- | --- | --- | --- | --- | --- | --- | --- |
| GTAATTAA | 13.5 upbm affinity estimate (log intensity, higher = more binding, comparable within an allelic series) | 12.4 upbm affinity estimate (log intensity, higher = more binding, comparable within an allelic series) | 10.9 upbm affinity estimate (log intensity, higher = more binding, comparable within an allelic series) | 14.4 upbm affinity estimate (log intensity, higher = more binding, comparable within an allelic series) | 11.8 upbm affinity estimate (log intensity, higher = more binding, comparable within an allelic series) | 12.4 upbm affinity estimate (log intensity, higher = more binding, comparable within an allelic series) | 10.3 upbm affinity estimate (log intensity, higher = more binding, comparable within an allelic series) | 13.9 upbm affinity estimate (log intensity, higher = more binding, comparable within an allelic series) | 13.3 upbm affinity estimate (log intensity, higher = more binding, comparable within an allelic series) | 14.3 upbm affinity estimate (log intensity, higher = more binding, comparable within an allelic series) | 12.5 upbm affinity estimate (log intensity, higher = more binding, comparable within an allelic series) | 13.9 upbm affinity estimate (log intensity, higher = more binding, comparable within an allelic series) | 14.3 upbm affinity estimate (log intensity, higher = more binding, comparable within an allelic series) | 14.1 upbm affinity estimate (log intensity, higher = more binding, comparable within an allelic series) | 13.7 upbm affinity estimate (log intensity, higher = more binding, comparable within an allelic series) | 13.9 upbm affinity estimate (log intensity, higher = more binding, comparable within an allelic series) | 12.9 upbm affinity estimate (log intensity, higher = more binding, comparable within an allelic series) | 13.6 upbm affinity estimate (log intensity, higher = more binding, comparable within an allelic series) | 13.9 upbm affinity estimate (log intensity, higher = more binding, comparable within an allelic series) | 12.9 upbm affinity estimate (log intensity, higher = more binding, comparable within an allelic series) |
| CTAATTAA | 13.3 upbm affinity estimate (log intensity, higher = more binding, comparable within an allelic series) | 12.7 upbm affinity estimate (log intensity, higher = more binding, comparable within an allelic series) | 11 upbm affinity estimate (log intensity, higher = more binding, comparable within an allelic series) | 14.4 upbm affinity estimate (log intensity, higher = more binding, comparable within an allelic series) | 12.1 upbm affinity estimate (log intensity, higher = more binding, comparable within an allelic series) | 12.4 upbm affinity estimate (log intensity, higher = more binding, comparable within an allelic series) | 10.1 upbm affinity estimate (log intensity, higher = more binding, comparable within an allelic series) | 13.8 upbm affinity estimate (log intensity, higher = more binding, comparable within an allelic series) | 12.9 upbm affinity estimate (log intensity, higher = more binding, comparable within an allelic series) | 13.9 upbm affinity estimate (log intensity, higher = more binding, comparable within an allelic series) | 12.9 upbm affinity estimate (log intensity, higher = more binding, comparable within an allelic series) | 13.8 upbm affinity estimate (log intensity, higher = more binding, comparable within an allelic series) | 14.2 upbm affinity estimate (log intensity, higher = more binding, comparable within an allelic series) | 14.1 upbm affinity estimate (log intensity, higher = more binding, comparable within an allelic series) | 13.7 upbm affinity estimate (log intensity, higher = more binding, comparable within an allelic series) | 13.8 upbm affinity estimate (log intensity, higher = more binding, comparable within an allelic series) | 12.7 upbm affinity estimate (log intensity, higher = more binding, comparable within an allelic series) | 13.7 upbm affinity estimate (log intensity, higher = more binding, comparable within an allelic series) | 13.8 upbm affinity estimate (log intensity, higher = more binding, comparable within an allelic series) | 12.2 upbm affinity estimate (log intensity, higher = more binding, comparable within an allelic series) |
| ATAATTAT | 13.7 upbm affinity estimate (log intensity, higher = more binding, comparable within an allelic series) | 11.9 upbm affinity estimate (log intensity, higher = more binding, comparable within an allelic series) | 10.9 upbm affinity estimate (log intensity, higher = more binding, comparable within an allelic series) | 14.2 upbm affinity estimate (log intensity, higher = more binding, comparable within an allelic series) | 11.7 upbm affinity estimate (log intensity, higher = more binding, comparable within an allelic series) | 11.8 upbm affinity estimate (log intensity, higher = more binding, comparable within an allelic series) | 10.3 upbm affinity estimate (log intensity, higher = more binding, comparable within an allelic series) | 13.6 upbm affinity estimate (log intensity, higher = more binding, comparable within an allelic series) | 12.7 upbm affinity estimate (log intensity, higher = more binding, comparable within an allelic series) | 14.5 upbm affinity estimate (log intensity, higher = more binding, comparable within an allelic series) | 12.3 upbm affinity estimate (log intensity, higher = more binding, comparable within an allelic series) | 13.8 upbm affinity estimate (log intensity, higher = more binding, comparable within an allelic series) | 14.3 upbm affinity estimate (log intensity, higher = more binding, comparable within an allelic series) | 14 upbm affinity estimate (log intensity, higher = more binding, comparable within an allelic series) | 13.6 upbm affinity estimate (log intensity, higher = more binding, comparable within an allelic series) | 13.3 upbm affinity estimate (log intensity, higher = more binding, comparable within an allelic series) | 12.1 upbm affinity estimate (log intensity, higher = more binding, comparable within an allelic series) | 13.6 upbm affinity estimate (log intensity, higher = more binding, comparable within an allelic series) | 13.3 upbm affinity estimate (log intensity, higher = more binding, comparable within an allelic series) | 12.4 upbm affinity estimate (log intensity, higher = more binding, comparable within an allelic series) |
| ATTAATTA | 13.7 upbm affinity estimate (log intensity, higher = more binding, comparable within an allelic series) | 12.8 upbm affinity estimate (log intensity, higher = more binding, comparable within an allelic series) | 11.1 upbm affinity estimate (log intensity, higher = more binding, comparable within an allelic series) | 14.7 upbm affinity estimate (log intensity, higher = more binding, comparable within an allelic series) | 12.2 upbm affinity estimate (log intensity, higher = more binding, comparable within an allelic series) | 12.5 upbm affinity estimate (log intensity, higher = more binding, comparable within an allelic series) | 10.4 upbm affinity estimate (log intensity, higher = more binding, comparable within an allelic series) | 14 upbm affinity estimate (log intensity, higher = more binding, comparable within an allelic series) | 13.4 upbm affinity estimate (log intensity, higher = more binding, comparable within an allelic series) | 14.4 upbm affinity estimate (log intensity, higher = more binding, comparable within an allelic series) | 12.8 upbm affinity estimate (log intensity, higher = more binding, comparable within an allelic series) | 14 upbm affinity estimate (log intensity, higher = more binding, comparable within an allelic series) | 14.4 upbm affinity estimate (log intensity, higher = more binding, comparable within an allelic series) | 14.2 upbm affinity estimate (log intensity, higher = more binding, comparable within an allelic series) | 13.8 upbm affinity estimate (log intensity, higher = more binding, comparable within an allelic series) | 13.9 upbm affinity estimate (log intensity, higher = more binding, comparable within an allelic series) | 13.1 upbm affinity estimate (log intensity, higher = more binding, comparable within an allelic series) | 13.8 upbm affinity estimate (log intensity, higher = more binding, comparable within an allelic series) | 13.8 upbm affinity estimate (log intensity, higher = more binding, comparable within an allelic series) | 12.8 upbm affinity estimate (log intensity, higher = more binding, comparable within an allelic series) |
